Hit rate of the full screen: of about 340,000 compounds, about 1,700 (0.5%) were called active. The full list was thinned out, with actives kept by preference. Unmarked numbers belong to inactive results.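 The calls were made as follows: active = compounds whose inhibition of the agonist-driven luminescence signal at 20 µM reaches about 50% (limit read from the data); inactive = the rest.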
molecular target: C-C chemokine receptor type 6 (Homo sapiens) (UniProt P51684); assay: blockers of CCL20-driven beta-arrestin recruitment to CCR6 – cell-based, CHO-K1, luminescence, uHTS, primary screen (AID 493098); settings: CHO-K1 CCR6 PathHunter beta-arrestin, CCL20-stimulated, at 20 µM, active compounds read high;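 also: cells stimulated with CCL20 at 14 nM final; plate controls were DMSO with CCL20 for no effect and DMSO without agonist for full effect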
Sequence (P51684 whole entry, looked up): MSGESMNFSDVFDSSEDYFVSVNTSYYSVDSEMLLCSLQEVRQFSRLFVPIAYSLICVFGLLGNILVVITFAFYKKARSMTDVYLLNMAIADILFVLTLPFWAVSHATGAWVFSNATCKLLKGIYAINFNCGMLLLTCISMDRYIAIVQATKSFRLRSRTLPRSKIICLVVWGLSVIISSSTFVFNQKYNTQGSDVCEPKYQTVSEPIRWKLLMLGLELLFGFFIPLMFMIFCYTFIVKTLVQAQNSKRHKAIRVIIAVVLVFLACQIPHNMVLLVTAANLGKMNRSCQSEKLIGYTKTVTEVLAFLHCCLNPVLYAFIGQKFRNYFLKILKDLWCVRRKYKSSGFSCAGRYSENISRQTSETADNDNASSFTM

| Structure (SMILES) | inhibition |
| --- | --- |
| CC(=O)OC1C2(CC3N4C(=O)C5(CO)SSC4(CC31O)C(=O)N5C)OC(C)C(C)(C)C2=O (stereo not given) | 111% (active) |
| Cc1nn(-c2ccccc2)c(C)c1NC(=O)COC(=O)Cc1ccccc1 | -2.94% |
| CCCOC(=O)C1C2c3ccccc3C(c3ccccc32)C1C(=O)O (stereo not given) | -3.33% |
| CC(Cc1cccs1)NCc1ccc(Cl)cc1 (stereo not given) | 13.3% |
| COC(=O)[C@@H]1C(OC(=O)c2ccccc2)CC2CCC1N2C (stereo not given in full) | 6.3% |

Reference: PubChem BioAssay AID493098 (Sanford-Burnham Center for Chemical Genomics, 2011)
